HCV inh = blocks hepatitis C virus. Huh7.5.1 HCVcc-Cre infection, luciferase reporter, 44 h. Potency, µM (doses to about 41.8 µM), for inactives: at the highest dose activity change, negative = inhibition, hits mostly inhibitors. 340,000 compounds, 3.4% hits. AID 651820; active = well fitted inhibition curve with a large enough effect; inconclusive = small, poorly fitted or top-dose-only effect, or another doubt; inactive = no such curve, though single readings can be large or run the other way; note: potency is the fitted concentration of half-maximal effect; % is set by controls: 0 for no effect and ±100 for the full control effect
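Infectious HCV cell culture screen: compound-treated cells (1,000/well, pre-plated 4 h) are infected with HCVcc-Cre at roughly 0.5 moi and grown 44 h. Infection is quantified by luciferase signal after 15 min substrate incubation at room temperature.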
HCMV antiviral = human cytomegalovirus inhibition | 410,000 compounds, 4.5% hits | HFF cells, HCMV-luciferase reporter, 72 h; active compounds read low | activity change, negative = inhibition, % at 57.5 µM; in the data active = activity change below about -60%; inconclusive = no clear call, values can overlap the other calls; inactive = above about -39%; note: % is set by controls: 0 for no effect and ±100 for the full control effect
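Human foreskin fibroblasts infected with luciferase-reporter HCMV at MOI 1 PFU/cell, compounds at two doses. Luciferase measured 72 h post infection; normalized to buffer-only basal and Salinomycin (10uM) controls.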
LASV entry inh = inhibitors of Lassa virus binding or cell entry; Potency, µM (titrated, usually from 37.9 µM), inactives show at the highest dose activity change, negative = inhibition, actives largely listed as inhibitors; Lassa virus pseudotype entry inhibition, cell reporter; 300,000 compounds, 1.2% hits; calls by dose curve; tested in HEK293 cells; note: potency is the fitted concentration of half-maximal effect; % is set by controls: 0 for no effect and ±100 for the full control effect; nearly all actives have a fitted effect of over 50% in size
Marburg entry inh = Marburg virus entry inhibition | Potency, µM (titrated, usually from 37.8 µM), without a hit: at the top dose activity change, negative = inhibition, most hits filed as inhibitors | Marburg virus pseudotyped entry inhibition, cell reporter | AID 540276 | 300,000 compounds, 1.8% hits; calls by dose curve; tested in HEK293 cells; note: potency is the fitted concentration of half-maximal effect; % is set by controls: 0 for no effect and ±100 for the full control effect
SARS PLP yeast = inhibitors of SARS-CoV papain-like protease in yeast; 330,000 compounds, 0.19% hits; Potency, µM (titrated, usually from 32.9 µM), inactives show at the top dose activity, positive = growth rescue, usual class: activators; S. cerevisiae expressing SARS-CoV PLpro, growth rescue; AID 485353; calls by dose curve; note: potency is the fitted concentration of half-maximal effect; 0% is about no effect; nearly all actives have a fitted effect of over 55% in size
FMDV inh = blocks foot and mouth disease virus. FMDV antiviral cell-based qHTS. Potency, µM (series often up to 57.9 µM), without a hit: at the top dose activity change, negative = inhibition, most hits filed as inhibitors. 410,000 compounds, 1.2% hits. AID 1159524; calls by dose curve; tested in HEK293T cells; note: read-out not given here; potency is the fitted concentration of half-maximal effect; % is set by controls: 0 for no effect and ±100 for the full control effect; nearly all actives have a fitted effect of over 45% in size
An asterisk follows results filed as active; ? = inconclusive; . = no result given; ! = a repeat was not active; [ ] = remark or other dose. The list is not random: actives were taken first. Their share in the collection is about 8%.

SMILES | HCV inh | HCMV antiviral | LASV entry inh | Marburg entry inh | SARS PLP yeast | FMDV inh
Cc1nn(C)c(C)c1/C=N/NC(=O)C(C)(C)Oc1ccc(Cl)cc1 | 14.9% | -24.8 | -18.0% | 1.7% | -5.5% | 4.9%
COc1ccc(/C(C)=N/Nc2ccc(C(=O)O)cc2)cc1OC | 4.2% | 20.7 | ? | ? | 5.1% | -14.9%
COc1ccc(CCNC(=O)C(NS(=O)(=O)c2cccc3nsnc23)C(C)C)cc1OC (centres undefined) | -2.1% | -7.6 | . | . | ? | 10µM*
Cc1ccc(NC(=O)C(=O)c2cc(C)n(-c3ccc(F)cc3)c2C)cc1C | . | 25.7 | ? | 19.6%[46.1 µM] | . | 6.8%
Cn1cc(-c2cc3n(n2)CCC(=O)N3CCCC(=O)Nc2ccccc2Cl)c2ccccc21 | . | -61.8* | -24.6%[46.1 µM] | . | . | -26.9%
Cc1ccc2nc(NC(=O)CSCC(=O)OCC(=O)c3ccc(Br)cc3)sc2c1 | 3.8% | -4.0 | 7.94µM* | 3.16µM* | -0.7% | 7.94µM*
COc1cccc(-n2c(SCC(=O)Nc3c(C)cc(C)cc3C)nc3c([nH]c4ccccc43)c2=O)c1 | . | -80.3* | ? | . | . | -5.1%
COc1cc(Br)cc(/C=N/NC(=O)Cc2ccc(C(F)(F)F)cc2[N+](=O)[O-])c1O | ? | -102.1* | ? | ? | 25.2% | -22.8%
COc1ccc(CNC(=O)Cc2coc3ccc(C)cc23)cc1 | . | 13.1 | 7.1%[46.1 µM] | 2.0%[46.1 µM] | . | -4.2%
COc1ccc(-n2c(=O)c(-c3cccs3)nc3cncnc32)cc1 | . | . | . | . | . | -3.4%
Cc1ccc(SCC(=O)Nc2ccc(-c3nnc(-c4ccco4)o3)cc2)cc1 | 11.2µM* | 31.9 | ? | ? | 0.1% | 16.2%
CCc1cc2c(=O)n(Cc3ccco3)c(SCC(=O)NCC3CCCO3)nc2s1 (centres undefined) | 10µM* | ? | ? | ? | 2.9% | 25.1µM*
O=C(NC1CCN(Cc2ccccc2)CC1)c1cn(-c2ccccc2)nc1-c1cccnc1 | -16.6% | -25.3 | -2.6%[46.1 µM] | 11.2µM* | -3.5% | -18.6%
O=C(N[C@@H](Cc1ccccc1)C(=O)CCl)OCc1ccccc1 | ? | -90.0* | 3.26µM* | 16.4µM* | . | 31.6µM*
COc1cc(C2C(=O)N(C3CCCCC3)CC(=O)N2CCc2ccccc2)ccc1OC(C)C (centres undefined) | . | -22.6 | -12.0%[46.1 µM] | . | . | -16.5%
CCOC(=O)C1(C(=O)OCC)COC(=O)C1CN1Cc2cc3ccccc3nc2C1 (centres undefined) | . | 141.9 | . | . | . | 28.2µM*
Cc1ccccc1OCC(=O)Nc1ccccc1C(=O)OCc1cc(=O)n2c(C)csc2n1 | . | -75.4* | 9.7%[46.1 µM] | . | . | ?
COc1c(Br)cc(Br)cc1C(=O)Nc1ccccc1N1CCCC1 | -21.6% | ? | -27.8% | ? | 0.6% | ?
CCc1nn2cc(-c3ccccc3)nc2s1 | 7.4% | 2.2 | 8.2µM* | 18.3µM* | -11.0% | -89.4%
C[C@H]1CN([C@@H](C)CO)C(=O)c2cccc(NS(=O)(=O)c3ccc(F)cc3)c2O[C@H]1CN(C)Cc1ccc(Cl)c(Cl)c1 | -25.2% | 14.5 | . | . | -4.3% | -16.1%
CN(Cc1ccco1)Cc1cc(-c2ccnc3cc(Cl)ccc23)ccc1O | . | . | . | . | . | -22.2%
O=C(NCc1ccccc1C(F)(F)F)c1cccc2c1C(=O)c1ccc(N3CCC(N4CCCCC4)CC3)cc1S2(=O)=O | . | -99.8* | . | . | . | -6.4%
CC(=O)Nc1nnc(SCC(=O)c2ccc3c(c2)Cc2ccccc2-3)s1 | 0.6% | -37.1 | ? | ? | 3.9% | 10.5%
CCOC(=O)c1ccc(NS(=O)(=O)c2ccc3c(c2)n(C)c(=O)n3C)cc1 | -29.6% | -67.2*! | -3.0%[46.1 µM] | ? | 0.5% | -8.7%
NC(=O)C1CN(C(=O)c2cccc(S(=O)(=O)N3CCc4ccccc43)c2)c2ccccc2O1 (centres undefined) | -17.9% | -105.1* | . | . | -7.5% | -10.2%
SMILES | HCV inh | HCMV antiviral | LASV entry inh | Marburg entry inh | SARS PLP yeast | FMDV inh
O=C(Nc1nc(-c2ccccc2)cs1)c1cccnc1 | ? | 56.8 | -19.5% | -20.4% | 8.8% | -19.4%
CCCCC[C@H](O)/C=C/C=C\CCCCCCCC(=O)O | . | . | . | . | . | -14.4%[0.463 µM]
COC(=O)C1=C(C)N(c2ccc(Cl)cc2)/C(=C/c2ccc(O)cc2)C1=O | ? | -20.5 | -20.4% | ? | 0.1% | 25.1µM*
O=C(CCc1ccc(S(=O)(=O)NC2CCCCC2)cc1)N(Cc1ccccc1)Cc1ccccc1 | ? | ? | ? | 12.6µM* | -20.2% | 32.0%
Cc1ccc(N(CC(=O)N2CCc3ccccc32)C2=NC(=O)CS2)cc1 | 6.31µM* | 8.4 | -1.7% | 15.0% | -1.2% | ?
O=C(Nc1ccc(S(=O)(=O)N2CCc3ccccc32)cc1)c1ccc2c(c1)OCO2 | ? | -84.8* | 27.4%[14.3 µM] | -26.9% | 2.9% | -22.9%
CCOc1ccc(S(=O)(=O)Nc2cccc(N(C)S(C)(=O)=O)c2)cc1 | 10µM* | -35.4 | ? | -22.1%[46.1 µM] | -1.4% | -15.9%
C(=N\Nc1ccc2ccccc2n1)/c1ccc2c(c1)OCCO2 | 2.5% | -89.7* | . | . | -2.0% | ?
COc1ccc(CN2CCC3(CC2)c2ccccc2[C@@H](NC(=O)c2ccccc2)[C@@H]3O)cc1O | . | . | . | . | . | 3.7%
Cc1cccc(-c2nc3scc(CCNS(=O)(=O)c4ccc(F)cc4C)n3n2)c1 | . | 18.9 | 1.7%[46.1 µM] | . | . | 17.7%
COc1ccc(-c2ccc(=O)n(Cc3cccc([N+](=O)[O-])c3)n2)cc1 | 11.2µM* | -38.0 | . | . | -5.6% | ?
Cn1ncc2c(N3CCN(c4cccc(Cl)c4)CC3)ncnc21 | . | -11.3 | ? | . | . | 15.8µM*
Cc1cccc(OCC(=O)Nc2ccc(Cl)c(-c3nc4ncccc4o3)c2)c1C | . | -23.0 | ? | -8.1%[46.1 µM] | . | -25.4%
COc1ccc(C(=O)NCCS(=O)(=O)N2CCN(C(=O)c3ccco3)CC2)cc1 | -1.7% | 5.5 | 6.8% | -1.3%[46.1 µM] | -1.0% | -15.0%

Assay outcomes as filed in PubChem.
